Test results from PubChem BioAssay AID1508600 (Functional Genomics Laboratory (NCATS/FGL), 2020).
Hit rate of the full screen: of about 53,000 sequences, about 3,700 (7%) were called active. The sample as a whole holds a higher share of actives than the screen did. Values without a mark were called inactive.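 How the source made its calls: active means gene knockdowns whose robust z-score for IL-1 alpha signal is at least 2 or at most -2, so actives lie on both sides; inactive means the rest.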

Test: Components of the Cytosolic LPS Sensing Pathway: Gene Identification via Genome-wide siRNA Screen;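 further: robust z of the log signal after scaling to non-targeting control siRNA wells of the plate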
Conditions: RAW264.7 macrophages, IL-1a HTRF, actives lie on both sides, screened at 100 nM (by protocol), cells primed 5 h with Pam3CSK4 first
Method in brief: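 Cells (RAW264.7, 1×10^4 per well) were transfected with siRNA at 100 nM and cultured 48h at 37 degrees C. Pam3CSK4 was added for 5 hours; LipidA transfection followed for 24 hour. IL-1a was then measured by HTRF.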

Sequence	z-score
AUAAGGAUGUCCAUCUUGCTT against Olfr884	-1.17
CCUUGUUUUUCACAAAUCATT against Usp7	-0.182
GCUUCGAGUUACAAUGUCATT against Fbxw15	-0.912
GGCUAAAACAGGAAAUCUGTT against Mip	-0.398
GCCCAAAAAUACUGGAUAUTT against Atp6ap2	-2
GCACUAUGGUAUUGAAAUUTT against Armc5	0.635
CGUGGUACACUGAAGACUUTT against Mmp1a	2.3 (active)
GGUACCAUAUGAGAGCUAATT against Tsr2	2.7 (active)
GGAUUUUGAUCUAAUGAGATT against Zfp354c	0.366
UGUCAACUGACUGUAGUAATT against Zmynd12	1.66
GGAAGAUGCCAUCUUACACTT against Borcs7	2.5 (active)
GGUGCAAUCAAAUGGAAUUTT against Nrf1	3.75 (active)
GGAGAUGCGAGUACAACUGTT against Ermn	0.479
CCACCAAUGAUUUGAUGCATT against Gpr75	-0.0162
GGUGGUGAAGCUAAAGCAGTT against Prkaca	-1.58
GGAUCGAUCUGACAUCAAATT against Epyc	-0.31
GACUUACUUGCAUCACUGATT against Vmn1r4	-0.732
GGUGACAGAUGUUUAUGAGTT against Ccdc28b	-1.91
CCAGACUGAGAAGAUAUGATT against Meox2	-0.146
CGAAGGAGUCAAAACUGGGTT against Klk1b8	-1.79
GAAUUGUCUUACUUGGAAATT against Gimap4	2.05 (active)
CCGCUAGACAAAUUUUGCCTT against Slc6a2	1.45
UAAGGCCAUCUAGUGGAGATT against C8g	-0.199

Sequence	z-score
CCGAAUUGAAAUCACAAGCTT against Nup43	-1.31
GCCACUAGUGAAGACAUCCTT against Adamtsl1	-0.149
GGGCUAUGUAUUGUAAAUGTT against Nxf1	-2.79 (active)
GGUUGAAGUCACAAAAGAATT against Prkg1	-0.619
GCCCUCAUUUGUCCUACAUTT against Arhgef2	0.202
GGGCAUAGACAGUACCAGUTT against Clec2m	-2.04 (active)
CCAACUAAUCCCAUAUUCCTT against Tmem43	0.0511
GGCACGUUAUGAAGACCAGTT against Ttc6	1.49
CCAUCCUCCUACUCGUUAGTT against Vmn1r233	2.03 (active)
GGGAUGUCUGUUGAAAUAATT against Prcc	-0.422
CCUAGUAAUCAGUUUGAAUTT against Ak4	1.17
GGAAAACUUGAGGCGGAUCTT against Enkd1	2.63 (active)
CGUAGAAGAGUACAUGAUUTT against Pdcd10	-0.526
GCGACUCCUAUAAUUUCUATT against Rpa3	-2.17 (active)
GGACAAGGCCCUCAUGAUUTT against Nek8	-0.468
GCAUUACACUGUUAAUGUUTT against Gopc	-0.138
GGUCUGGAGACAAUCAUCATT against Rnf222	-2.47 (active)
GCUCUGUUGUGGAUGCAAUTT against Lonrf2	0.859
GGUUCUUGGGCACCAUUAUTT against Olfr786	0.742
GGAGUAGCAGAGCUUCUGGTT against S100a8	0.642
GGUGAUGCCUUAUUUUGAATT against Ap5s1	-1.1
CCAAUAACUUCGCUUAUAUTT against Ms4a2	-0.389
GGUACACAUGAGACAAUAUTT against Whamm	-2.18 (active)

Sequence	z-score
GGGCACACAUAUGACCGUUTT against Rrad	0.261
CGACUACCUGGAUAUCUACTT against Efna2	-0.292
CUCACAAGUCAAAGCCUACTT against Zfp182	0.121
GGCUGAAGUUACUUUGGAUTT against Nup98	-2.03 (active)
GGCUGUUUCCAAAAAGAAGTT against H1f5	-1.14
GGUAUUCGUGGAGUGGAGATT against Pdcd2l	0.0458
GCUCUACAGUAGAACAAACTT against Efcab5	1.18
GGAGGGUAUUAGUGCACUGTT against Ptpn1	-0.111
GGGUUUAGAAAGAUGAAUGTT against Tbcel	-0.189
GGUUAUAAAACUAUGGAACTT against Map2k5	0.133
GGAUGUGUUACUUACCAAATT against Map4	0.607
GCUGUUUUCUUUCCAUUUCTT against Olfr981	-1.1
GCCCGCCUAUUUGAAAGCATT against Zfp740	0.839
ACAUACCAGUCUCUGUACCTT against Pigu	-1.56
GGUAAACAUUGCUACUUUGTT against Mpdz	0.935
GGCCUUUACGUCUUCCUAGTT against Zdhhc12	-1.19
GCACGAGAGUCUGAAGGAUTT against Mns1	-0.2
GGUACAAAGCCAUUGUACGTT against Grpr	-0.381
CCCACACAAUUCUCAUGGGTT against Olfr366	0.661
CCAGGUGUAUAAUAAGAUGTT against Atp8b3	0.271
CCUACUCGUCUCUUUCACCTT against Tlcd1	0.158
CGUGACCAUCAGGCUAAAGTT against Ecrg4	3.42 (active)
GCGAGUUUUUGGAUGGUAGTT against Slc4a3	0.243
